# Values quoted from earlier work in PubChem BioAssay AID977611.
# In all, about 3,900 compounds went through this assay and about 3,900 (100%) were called active. Cut-off not given; nearly all actives show Kd up to about 4200 µM. The set was probably picked from earlier hits. The list shows a part of the results. Numbered stars: 1 amine (or outer) side, 2 acyl side, 3 side chain; on linkers, the order of the positions; unused ones are H or OH. Bridge positions count the residues as written; N and C are the ends. Where a SMILES comes first, the peptide text is derived from it. Non-standard residues stand in square brackets, D forms with d. Square brackets hold non-standard residues; d marks the D form. Residues, ends and D or L forms follow the SMILES beside them. Peptide text beside a SMILES is read from it. [ ]: non-standard residue; d: D form. Orn(CH(NH2)2) = NC(N)NCCC[C@H](N)C(=O)O; Cha = N[C@@H](CC1CCCCC1)C(=O)O; Orn = NCCC[C@H](N)C(=O)O; X1 = O=C(C[*:1])[*:2]; Aib = CC(C)(N)C(=O)O
# Experiment: PubChem AID 977611
# Settings: PDB protein-ligand complexes, literature Kd
compound,measurement,setting,value
CCCCCCCCNc1cc(-c2ccc(OC)cc2)nc(N)n1,Kd,"protein: Acetylcholine-binding protein AChBP, PDB entry 4qaa",360 nM (active)
O=c1ccn([C@@H]2O[C@H](CO[P+](O)(O)O)[C@@H](O)[C@H]2O)c(=O)[nH]1,Kd,"protein: Orotidine 5'-phosphate decarboxylase, PDB entry 3w07",420000 nM (active)
O=c1ccn([C@H]2C[C@H](O)[C@@H](CO[P+](O)(O)N[P+](O)(O)O[P+](O)(O)O)O2)c(=O)[nH]1,Kd,"protein: DUTPase, PDB entry 4gv8",320 nM (active)
C[C@H]1O[C@@H](n2ccc(=O)[nH]c2=O)[C@H](O)[C@@H]1O,Kd,"protein: GLUCOSYL-3-PHOSPHOGLYCERATE SYNTHASE (GpgS), PDB entry 4de7",16000 nM (active)
O=c1ccn([C@@H]2O[C@H](CO[P+](O)(O)N[P+](O)(O)O[P+](O)(O)O)[C@@H](O)[C@H]2O)c(=O)[nH]1,Kd,"protein: Poly(A) RNA polymerase protein cid1, PDB entry 4nkt",1080 nM (active)
O=[N+]([O-])c1ccc2c(ccn2[C@H]2C[C@H](O)[C@@H](CO[P+](O)(O)O[P+](O)(O)O[P+](O)(O)O)O2)c1,Kd,"protein: Ribonucleoside-diphosphate reductase large chain 1, PDB entry 3rsr",44000 nM (active)
CC[C@H](C)[C@H](NC(=O)[C@H](Cc1ccc(O)cc1)NC(=O)[C@H](Cc1c[nH]c2ccccc12)NC(=O)[C@H](CC(C)C)NC(=O)[C@H](Cc1c[nH]c2ccccc12)NC(=O)[C@H](CC(N)=O)NC(=O)[C@@H](NC(=O)[C@@H](NC(=O)[C@H](CC(=O)O)NC(=O)[C@H](Cc1ccccc1)NC(=O)[C@H](Cc1c[nH]c2ccccc12)NC(=O)[C@@H](N)CC(N)=O)[C@@H](C)CC)[C@@H](C)O)C(=O)N[C@@H](CCCCN)C(=O)N[C@@H](CCCCN)C(=O)N[C@@H](CCCCN)C(=O)N[C@@H](CCCCN)C(=O)O,Kd,"protein: human fab 4e10, PDB entry 2fx7",20 nM (active)
H-KIIDTGGGFIL-OH,Kd,"protein: DNA excision repair protein ERCC-1, PDB entry 2jnw",780 nM (active)
H-EDDDIKQLAAWAT-OH,Kd,"protein: Programmed cell death 6-interacting protein, PDB entry 3c3r",41000 nM (active)
H-TKIDWNKIA-OH,Kd,"protein: Protein S100-B, PDB entry 3iqq",2900 nM (active)
H-DEEALKQLAEWVS-OH,Kd,"protein: Programmed cell death 6-interacting protein, PDB entry 3c3o",44000 nM (active)
CC(C)C[C@H](NC(=O)[C@H](Cc1ccc(O)cc1)NC(=O)[C@@H](CCCCN)NC(=O)[C@@H](CO)NC(=O)[C@H](Cc1ccccc1)NC(=O)[C@H](CC1CCCCC1)NC(=O)[C@H](CC(=O)O)NC(=O)[C@H](CO)NC(=O)[C@@H](N)CCCCN)C(=O)N[C@@H](Cc1c[nH]c2ccccc12)C(=O)N[C@@H](CO)C(=O)N[C@@H](CO)C(=O)N[C@@H](CCCCN)C(=O)O (H-KSD[Cha]F[dS][dK]YLWSSK-OH),Kd,"protein: human Urokinase plasminogen activator surface receptor(uPAR/CD87), PDB entry 1ywh",16.4 nM (active)
CC[C@H](C)[C@H](NC(=O)[C@H](Cc1c[nH]c2ccccc12)NC(=O)[C@H](CC(=O)O)NC(=O)[C@H](CCC(=O)O)NC(=O)[C@H](CC(C)C)NC(=O)[C@@H](N)Cc1ccc(O)cc1)C(=O)N[C@@H](CCCCN)C(=O)N[C@@H](Cc1ccc(O)cc1)C(=O)N[C@@H](CC(N)=O)C(=O)N[C@@H](CC(N)=O)C(=O)N[C@H](C=O)CCC(N)=O (H-YLEDWIKYNNQ-aldehyde),Kd,"protein: FAB F22-4, PDB entry 3ggw",2900 nM (active)
CC[C@H](C)[C@H](NC(=O)[C@H](Cc1ccccc1)NC(=O)[C@H](C)N)C(=O)N[C@H](C(=O)N[C@@H](Cc1c[nH]c2ccccc12)C(=O)N[C@@H](CC(C)C)C(=O)N[C@@H](C)C(=O)N[C@@H](CCCNC(N)N)C(=O)N[C@@H](CCCNC(N)N)C(=O)N[C@@H](CC(C)C)C(=O)N[C@@H](CCCCN)C(=O)N[C@@H](CCCCN)C(=O)NCC(=O)N[C@@H](CCCCN)C(=O)N[C@@H](CCCCN)C(=O)O)[C@@H](C)CC (H-AFIIWLA[Orn(CH(NH2)2)][Orn(CH(NH2)2)]LKKGKK-OH),Kd,"protein: Calmodulin, PDB entry 2lgf",2700 nM (active)
CC[C@H](C)[C@@H]1NC(=O)[C@@H](NC(=O)[C@H](Cc2ccccc2)NC(=O)[C@H](Cc2c[nH]c3ccccc23)NC(=O)[C@@H](N)CC(N)=O)CSCC(=O)NCCC[C@@H](C(=O)N[C@@H](Cc2c[nH]c3ccccc23)C(=O)N[C@@H](CC(C)C)C(=O)N[C@@H](Cc2c[nH]c3ccccc23)C(=O)N[C@@H](CCCCN)C(=O)N[C@@H](CCCCN)C(=O)N[C@@H](CCCCN)C(=O)N[C@@H](CCCCN)C(=O)O)NC(=O)[C@H]([C@@H](C)O)NC1=O (H-NWFCIT[Orn]WLWKKKK-OH; linker 4-7 via X1),Kd,"protein: human fab 4e10, PDB entry 2fx9",17 nM (active)
CC[C@H](C)[C@H](NC(=O)[C@H](CC(=O)O)NC(=O)[C@H](Cc1ccccc1)NC(=O)[C@H](CCCNC(N)N)NC(=O)[C@H](CC(C)C)NC(=O)[C@H](CCCCN)NC(=O)[C@@H](N)CCCCN)C(=O)O (H-KKL[Orn(CH(NH2)2)]FDI-OH),Kd,"protein: Serine/threonine-protein phosphatase PP1-alpha catalytic subunit, PDB entry 3n5u",1200 nM (active)
CC(C)C[C@H](NC(=O)[C@@H](NC(=O)CNC(=O)[C@H](Cc1ccc(O)cc1)NC(=O)[C@@H](NC(=O)CNC(=O)[C@@H](NC(=O)[C@H](CCCNC(N)N)NC(=O)[C@H](CCCNC(N)N)NC(=O)[C@H](C)N)[C@@H](C)O)[C@@H](C)O)C(C)C)C(=O)N[C@@H](C)C(=O)N[C@@H](C)C(=O)N[C@@H](Cc1c[nH]c2ccccc12)C(=O)N[C@@H](C)C(=O)N[C@@H](C)C(=O)N[C@@H](C)C(=O)O (H-A[Orn(CH(NH2)2)][Orn(CH(NH2)2)]TGTYGVLAAWAAA-OH),Kd,"protein: mouse radixin FERM domain, PDB entry 1j19",16.4 nM (active)
CC[C@H](C)[C@H](NC(=O)[C@H](CCC(=O)O)NC(=O)[C@H](CC(N)=O)NC(=O)[C@H](CCC(=O)O)NC(=O)[C@@H](NC(=O)[C@H](Cc1c[nH]c2ccccc12)NC(=O)CNC(=O)[C@H](CO)NC(=O)[C@H](CCC(=O)O)NC(=O)[C@H](CCCCN)NC(=O)[C@H](CO)NC(=O)[C@H](CCCNC(N)N)NC(=O)CN)C(C)C)C(=O)N[C@@H](Cc1ccc(O)cc1)C(=O)N[C@@H](Cc1ccc(O)cc1)C(=O)O (H-G[Orn(CH(NH2)2)]SKESGWVENEIYY-OH),Kd,"protein: Talin-1, PDB entry 2k00",24000 nM (active)
CC[C@H](C)[C@H](NC(=O)[C@H](CC(C)C)NC(=O)[C@H](CCC(=O)O)NC(=O)[C@H](CCCNC(N)N)NC(=O)[C@H](CCCCN)NC(=O)[C@@H](N)CCCCN)C(=O)N[C@@H](CCC(=O)O)C(=O)N[C@@H](CO)C(=O)N[C@@H](CCCCN)C(=O)N[C@@H](Cc1c[nH]c2ccccc12)C(=O)N[C@@H](Cc1cnc[nH]1)C(=O)N[C@@H](CCCNC(N)N)C(=O)N[C@@H](CC(C)C)C(=O)N[C@@H](CC(C)C)C(=O)N[C@@H](Cc1ccccc1)C(=O)N[C@@H](Cc1cnc[nH]1)C(=O)N[C@@H](CC(=O)O)C(=O)N[C@@H](CCCCN)C(=O)N[C@@H](CCCCN)C(=O)O (H-KK[Orn(CH(NH2)2)]ELIESKWH[Orn(CH(NH2)2)]LLFHDKK-OH),Kd,"protein: Chlamydomonas reinhardtii caltractin (CRC-C), PDB entry 1oqp",50 nM (active)
H-TWIENKLYGM-OH,Kd,"protein: Dock 1 PTB domain, PDB entry 1uef",3200 nM (active)
CC[C@H](C)[C@H](NC(=O)[C@H](CC(=O)O)NC(=O)[C@H](Cc1ccccc1)NC(=O)[C@H](Cc1c[nH]c2ccccc12)NC(=O)[C@@H](N)CC(N)=O)C(=O)N[C@H](C(=O)N[C@@H](CC(N)=O)C(=O)NC(C)(C)C(=O)N[C@@H](CC(C)C)C(=O)N[C@@H](Cc1c[nH]c2ccccc12)C(=O)N[C@@H](CCCNC(N)N)C(=O)N[C@@H](CCCNC(N)N)C(=O)O)[C@@H](C)O (H-NWFDITN[Aib]LW[Orn(CH(NH2)2)][Orn(CH(NH2)2)]-OH),Kd,"protein: human fab 4e10, PDB entry 2fx8",302 nM (active)
H-KEEEDDDMKELENWAGSM-OH,Kd,"protein: Programmed cell death 6-interacting protein, PDB entry 3c3q",48000 nM (active)
